Assay results published in PubChem BioAssay (NCI).
This is part of a sample that, as a whole, favours compounds with a hit. Of some 79,000 tested, about 15% had one in any assay. Activity calls are given as the source filed them. Cut-off read from the data, not from the text of the source: active = growth inhibition above about 70%; inactive = the rest.

What was measured:
[1] = NCI Yeast Anticancer Drug Screen. Data for the rad52 strain (AID 147);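 note: 0% = growth of vehicle-treated control cultures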; conditions: S. cerevisiae rad52 mutant growth inhibition, stronger effect = higher value
In short: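 Vehicle-treated cultures served as the reference for growth inhibition of compound-exposed yeast bearing a DNA repair mutation.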

[2] = NCI Yeast Anticancer Drug Screen. Data for the wt1 strain (AID 149);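 note: 0% = growth of vehicle-treated wt1 cultures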; conditions: S. cerevisiae wt1 strain (SPY 50644) growth inhibition, stronger effect = higher value
In short: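 Yeast wt1 strain exposed to compounds; growth inhibition measured relative to vehicle-treated controls.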

[3] = NCI Yeast Anticancer Drug Screen. Data for the rad50EPP+ strain (AID 151);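 note: 0% = growth of vehicle-treated control cultures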; conditions: S. cerevisiae rad50 mutant strain, stronger effect = higher value
In short: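 In this screen, rad50EPP+ yeast were exposed to compounds. Growth inhibition was scored against vehicle-treated controls.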

[4] = NCI Yeast Anticancer Drug Screen. Data for the mgt1 strain (AID 153); conditions: S. cerevisiae mgt1 mutant growth inhibition, stronger effect = higher value
In short: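 mgt1 strain exposed; growth vs vehicle control recorded as inhibition.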

[5] = NCI Yeast Anticancer Drug Screen. Data for the rad50 strain (AID 155);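 note: 0% = growth of vehicle-only cultures of the same strain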; conditions: S. cerevisiae rad50 strain growth inhibition, stronger effect = higher value
In short: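 Yeast carrying a defined DNA repair defect were exposed to test compounds, and growth was compared with vehicle-treated controls to give percent inhibition.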

[6] = NCI Yeast Anticancer Drug Screen. Data for the mec2-1 strain (AID 157); conditions: S. cerevisiae mec2-1 strain, stronger effect = higher value
In short: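 Vehicle-treated cultures served as reference for growth inhibition of compound-exposed mec2-1 yeast.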

[7] = NCI Yeast Anticancer Drug Screen. Data for the rad14 strain (AID 159);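 note: 0% = growth of vehicle-treated control cultures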; conditions: S. cerevisiae rad14 strain growth inhibition, stronger effect = higher value
In short: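 Yeast cells carrying a defined DNA-repair defect were exposed to compounds, and growth inhibition was calculated relative to vehicle-treated control cultures.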

[8] = NCI Yeast Anticancer Drug Screen. Data for the sgs1 mgt1 strain (AID 161);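 note: 0% = growth of cultures given vehicle only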; conditions: S. cerevisiae sgs1 mgt1 strain, stronger effect = higher value
In short: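 Read-out: growth inhibition vs vehicle controls. Cells: mutant yeast strain deficient in DNA damage repair.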

[9] = NCI Yeast Anticancer Drug Screen. Data for the CLN2oe strain (AID 163);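 note: 0% = growth of vehicle-only control cultures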; conditions: S. cerevisiae CLN2oe strain, stronger effect = higher value
In short: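 Inhibition relative to vehicle-treated yeast is reported. Cells: strain with genetic alteration in cell-cycle control, grown with compound.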

[10] = NCI Yeast Anticancer Drug Screen. Data for the cln2 rad14 strain (AID 165);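 note: 0% = growth equal to vehicle treated cultures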; conditions: S. cerevisiae cln2 rad14 strain, stronger effect = higher value
In short: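 Each compound was tested on cln2 rad14 yeast. Inhibition of growth was calculated against vehicle-exposed controls.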

[11] = NCI Yeast Anticancer Drug Screen. Data for the bub3 strain (AID 167); conditions: S. cerevisiae bub3 mutant strain, stronger effect = higher value
In short: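 Compounds were applied to a genetically altered yeast strain carrying a cell-cycle control defect. Growth inhibition was scored against vehicle-treated controls.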

[12] = NCI Yeast Anticancer Drug Screen. Data for the wt2 strain (AID 169);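 note: 0% = growth of vehicle-treated yeast cultures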; conditions: S. cerevisiae wt2 strain growth inhibition, stronger effect = higher value
In short: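 Inhibition of yeast growth was determined after compound treatment, normalised to controls receiving only vehicle.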

[13] = NCI Yeast Anticancer Drug Screen. Data for the mlh1 strain (AID 171);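 note: 0% = growth of vehicle-treated control cultures of the same strain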; conditions: S. cerevisiae mlh1 strain growth inhibition, stronger effect = higher value
In short: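 Vehicle-normalised growth inhibition of a repair- or checkpoint-altered yeast strain following compound treatment.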

[14] = NCI Yeast Anticancer Drug Screen. Data for the sgs1 strain (AID 173);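 note: 0% = growth of vehicle-only control cultures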; conditions: S. cerevisiae sgs1 mutant, stronger effect = higher value
In short: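 Screen format: yeast with repair or checkpoint alterations, compound exposure, growth read relative to vehicle.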

[15] = NCI Yeast Anticancer Drug Screen. Data for the mlh1 rad18 strain (AID 175); conditions: S. cerevisiae mlh1 rad18 strain growth inhibition, stronger effect = higher value
In short: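 Vehicle-treated cultures served as the reference for growth inhibition in a yeast strain carrying DNA damage repair alterations exposed to each compound.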

[16] = NCI Yeast Anticancer Drug Screen. Data for the rad18 strain (AID 177); conditions: S. cerevisiae rad18 mutant growth inhibition, stronger effect = higher value
In short: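 Test articles were incubated with altered yeast defective in DNA damage repair. Results are given as inhibition of growth versus vehicle.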

[17] = at 5.0 µM (retest, dose inferred, filed as 0.5)
[18] = at 50.0 µM (retest, dose inferred, filed as 5.0)

Measured: growth inhibition

CCN(CC)CCN1C(=O)c2cccc3cc(OC)cc(c23)C1=O
active: [1]; at 11.0 µM 72% | [1]; at 33.0 µM 91% | [1]; at 100.0 µM 93% | [3]; at 33.0 µM 86% | [3]; at 100.0 µM 93% | [5]; at 11.0 µM 74% | [5]; at 33.0 µM 90% | [5]; [18] 94% | [5]; at 50.0 µM 79.6% | [5]; at 100.0 µM 93%
inactive: [1]; at 1.2 µM 8% | [1]; at 3.7 µM 48% | [2]; at 1.2 µM -5% | [2]; at 3.7 µM 1% | [2]; at 11.0 µM -3% | [2]; at 33.0 µM -7% | [2]; at 100.0 µM -1% | [3]; at 1.2 µM 9% | [3]; at 3.7 µM 37% | [3]; at 11.0 µM 60% | [4]; at 1.2 µM -10% | [4]; at 3.7 µM -12% | [4]; at 11.0 µM -10% | [4]; at 33.0 µM -4% | [4]; at 100.0 µM 1% | [5]; at 1.2 µM 4% | [5]; at 3.7 µM 43% | [5]; [17] 31% | [6]; at 1.2 µM -10% | [6]; at 3.7 µM -3% | [6]; [17] 5% | [6]; at 11.0 µM -12% | [6]; at 33.0 µM -14% | [6]; [18] 19% | [6]; at 50.0 µM 1.45% | [6]; at 100.0 µM 16% | [7]; at 1.2 µM -10% | [7]; at 3.7 µM 1% | [7]; at 11.0 µM -9% | [7]; at 33.0 µM -6% | [7]; at 100.0 µM 3% | [8]; [17] 13% | [8]; [18] 27% | [8]; at 50.0 µM -4.05% | [9]; at 1.2 µM 2% | [9]; at 3.7 µM -4% | [9]; at 11.0 µM 5% | [9]; at 33.0 µM 7% | [9]; at 100.0 µM 24% | [10]; [17] 27% | [10]; [18] 18% | [10]; at 50.0 µM -3.8% | [11]; at 1.2 µM -9% | [11]; at 3.7 µM -3% | [11]; [17] 11% | [11]; at 11.0 µM -7% | [11]; at 33.0 µM 1% | [11]; [18] 15% | [11]; at 50.0 µM -22.1% | [11]; at 100.0 µM 11% | [12]; at 1.2 µM -23% | [12]; at 3.7 µM -3% | [12]; at 11.0 µM -38% | [12]; at 33.0 µM -35% | [12]; at 100.0 µM 13% | [13]; at 1.2 µM -24% | [13]; at 3.7 µM -5% | [13]; at 11.0 µM -7% | [13]; at 33.0 µM -15% | [13]; at 100.0 µM 9% | [14]; at 1.2 µM -4% | [14]; at 3.7 µM 40% | [14]; at 11.0 µM 42% | [14]; at 33.0 µM 36% | [14]; at 100.0 µM 42% | [15]; [17] 12% | [15]; [18] 36% | [15]; at 50.0 µM -14.2% | [16]; at 1.2 µM 7% | [16]; at 3.7 µM -2% | [16]; at 11.0 µM -13% | [16]; at 33.0 µM -12% | [16]; at 100.0 µM 12%
